# Source: PubChem BioAssay
# Sampled rows, rich in hits. Any-hit rate of the full collection: about 19%.
# LASV entry inh – qHTS for Inhibitors of binding or entry into cells for Lassa Virus. 300,000 compounds, 1.2% hits. AID 540256, 2011. Lassa virus pseudotype entry inhibition, cell reporter. Potency, µM (series often up to 37.9 µM), without a hit: at the highest dose activity change, negative = inhibition, actives largely listed as inhibitors; calls by dose curve; tested in HEK293 cells; also: potency is read from the fitted curve at half-maximal effect; % is scaled to controls: 0 for no effect and ±100 for the full control effect; nearly all actives have a fitted effect of over 50% in size
# CHX counter – Cycloheximide Counterscreen for Small Molecule Inhibitors of Shiga Toxin. cell reporter, cycloheximide protein synthesis inhibition counterscreen. max response, %. 300,000 compounds, 12% hits. AID 2314, 2010; in the data active = max response mostly above about 13%, no sharp cut-off; inactive = mostly below about 14%; also: read at 38.3 µM for the half of the compounds with a filed dose; 0% is about no effect
# MARV entry inh – qHTS for inhibitors of binding or entry into cells for Marburg Virus | Marburg virus pseudotyped entry inhibition, cell reporter | Potency, µM (series often up to 37.8 µM), without a hit: at the top dose activity change, negative = inhibition, actives largely listed as inhibitors | 300,000 compounds, 1.8% hits | AID 540276, 2011; calls by dose curve; tested in HEK293 cells; also: potency is read from the fitted curve at half-maximal effect; % is scaled to controls: 0 for no effect and ±100 for the full control effect
# Shiga inhibitor – A qHTS for Small Molecule Inhibitors of Shiga Toxin; Vero cells, Shiga toxin protein synthesis inhibition reporter; inhibition, % at 38.7 µM; 290,000 compounds, 9.2% hits; AID 2315, 2010; in the data active = inhibition mostly above about 28%, no sharp cut-off; inactive = mostly below about 43%; also: 0% is about no effect
# Pf growth 96h – Primary qHTS for delayed death inhibitors of the malarial parasite plastid, 96 hour incubation | P. falciparum luciferase reporter growth, 96 h | 320,000 compounds, 6.9% hits | Potency, µM (doses to about 28.7 µM), for the others: at the highest dose activity change, negative = inhibition, hits mostly inhibitors; also: potency is read from the fitted curve at half-maximal effect; % is scaled to controls: 0 for no effect and ±100 for the full control effect
#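 P. falciparum expressing integrated firefly luciferase, in erythrocytes at 2% hematocrit, 0.05% parasitemia, incubated with compounds 96 h at 37 C, 5% CO2. Growth inhibition read as loss of luminescence; two-generation exposure targets delayed-death apicoplast inhibitors.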
# Pf growth 48h – Primary qHTS for delayed death inhibitors of the malarial parasite plastid, 48 hour incubation; P. falciparum luciferase growth in erythrocytes, 48 h; Potency, µM (highest dose often 28.7 µM), for inactives: at the top dose activity change, negative = inhibition, hits mostly inhibitors; 310,000 compounds, 5.9% hits; also: potency is read from the fitted curve at half-maximal effect; % is scaled to controls: 0 for no effect and ±100 for the full control effect
#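 In quantitative HTS format, infected erythrocytes bearing luciferase-reporter parasites were treated for a single generation at 37 C. Luminescence after adding detection reagent served as the growth measure.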
# An asterisk follows results filed as active; ? = inconclusive; . = no result given; [ ] = dose if it differs, or a comment. Unless noted, calls follow the shape of the dose curve; as a rule, active = well fitted inhibition curve with a large enough effect; inconclusive = small, poorly fitted or top-dose-only effect, or another doubt; inactive = no such curve, though single readings can be large or run the other way.
SMILES,LASV entry inh,CHX counter,MARV entry inh,Shiga inhibitor,Pf growth 96h,Pf growth 48h
COc1ccccc1N1CCN(C(=O)c2cc3cc(F)ccc3[nH]2)CC1,?,11.6,?,-6.3,?,?
C=C(C)CSc1nc2ncc(Cl)cc2[nH]1,-2.4%,11.5,12.0%,19.8,.,-14.0%
NCCCC[C@H](NC(=O)[C@@H]1CCCN1C(=O)[C@H](CO)NC(=O)[C@H](CC(=O)O)NC(=O)CNC(=O)[C@H](CCCN=C(N)N)NC(=O)CN)C(=O)O,.,-1.0,.,-5.5,.,.
Cc1cc(-c2c(C)[nH]n(-c3ccc(Cl)cc3)c2=O)n[nH]1,25.5%,26.6*,6.5%,29.5,?,?
CC(C)(C)NCC(O)c1cc(Cl)c(N)c(C(F)(F)F)c1 (stereo not given),.,.,.,.,8.49µM*,13.5µM*
Cn1c(=O)c2c(nc(CN3CCN(Cc4ccccc4)CC3)n2Cc2ccccc2)n(C)c1=O,.,-2.8,-2.8%,-10.7,?,?
COc1ccccc1NC(=O)CCS(=O)(=O)c1cc2c(cc1Cl)NC(=O)CO2,.,-4.6,.,-2.8,-11.9%,6.8%
CCN(CC)CCN1C(=O)c2oc3ccccc3c(=O)c2C1c1ccccc1 (stereo not given),5.8%,34.6*,6.9%,35.0,?,?
Fc1ccc(N2CCN(Cc3ccccn3)CC2)cc1,16.5%[46.1 µM],2.1,20.1%[46.1 µM],-2.8,?,-17.1%
O=C(CN1CCCCC1)NC(=O)NC1CCCC1,0.6%,23.2*,?,55.5*,5.0%,56.4%
CCOC(=O)CN1C(=O)C(C)(C)Oc2ccc(C(=O)NC(C)(C)CC)cc21,1.3%,22.3*,6.0%,8.9,15.6%,-4.8%
Cc1ccc2nc(N3C(=O)C(O)=C(C(=O)c4ccc(C)o4)C3c3cccc(O)c3)sc2c1 (stereo not given),0.0%,30.7*,8.3%[46.1 µM],63.1*,4.5%,126.0%
Cn1cc(C(=O)C(=O)NC2CC2)c2ccccc21,14.5%,.,11.7%[46.1 µM],.,.,.
CCOC(=O)Cn1nc(-c2ccccc2)ccc1=O,4.4%,13.6,-0.8%,3.6,34.1%,46.6%
COc1ccc(/C=C(\C#N)C(=O)OCC(=O)Nc2ccc(C(C)(C)C)cc2)cc1,?,10.6*,-7.7%,20.6,24.9%,22.8%
CCOC(=O)c1[nH]c(C)c(C(=O)Nc2ccc(C)c(F)c2)c1C,?,0.2,?,0.6,61.1%,-11.3%
Cc1nn(C)cc1NC(=O)c1ccc(Br)o1,-0.5%,-1.6,-27.7%,1.2,31.8%,11.8%
Cc1ccc(-c2c(C)sc3nc(CN4CCN(CC(=O)NC5CC5)CC4)[nH]c(=O)c23)cc1,-9.7%,.,-16.7%,.,?,10.4µM*
O=C(CN(C(=O)c1csnn1)c1ccc(F)c(Cl)c1)NC1CCCCC1,-9.5%[46.1 µM],30.1*,-2.9%[46.1 µM],50.7,0.4%,16.7%
Cc1ccc(C2C(C(=O)c3sc(C)nc3C)=C(O)C(=O)N2CCN(C)C)o1 (stereo not given),-16.0%,8.8,11.9%,34.2,5.86µM*,9.2%
CC(=O)c1ccc(N2CCC(C)CC2)c(F)c1,.,28.8*,.,40.7,69.5%,22.9%
COC(=O)c1ccccc1NC(=O)Nc1cnccn1,-7.0%,1.0,1.2%,7.6,103.3%,24.7%
Cn1cc(C(=O)C(=O)NC2CCCCC2)c2ccccc21,.,33.4*,.,55.1*,?,92.6%
CCSc1nnc(-c2cc(Br)ccc2N)c(=O)[nH]1,9.2%[46.1 µM],9.7,-7.0%[46.1 µM],22.5,-22.0%,8.4%
CN(C(=O)CSc1nnc(-c2ccco2)n1C)C1CCCCC1,?,.,?,.,-6.6%,?
C=C1SC(=Nc2c(C)cc(C)cc2C)N(C(=O)c2sc3ccccc3c2Cl)C12CCCCC2,.,-2.8,.,-3.0,1.65µM*,?
CCC(c1nnnn1Cc1ccc2c(c1)OCO2)N1CCN(CC)CC1 (stereo not given),?,1.1,2.4%[46.1 µM],20.0,8.9%,-6.5%
CN1OC[C@@H]2COc3ccc4ccccc4c3[C@@H]21,-2.5%[46.1 µM],16.3,?,55.3,90.1%,13.1µM*
CCC(CC)C(=O)OCC(=O)Nc1cccc([N+](=O)[O-])c1,?,14.7*,4.0%[46.1 µM],37.2*,23.8%,9.1%
